Bioassay records: PubChem, Broad Institute
aSyn 5UTR act = Activators working through SNCA 5'UTR binding (MLPCN); 300,000 tested, 7.1% active; AID 1814; alpha-synuclein 5'UTR reporter, activators screen; activity score, % (tested at 7.5 µM), hits read low; in the data active = activity score below about -60%
Numbers without * were called inactive. A selection follows.

SMILES | aSyn 5UTR act
CCOc1ccc(C(=O)Nc2cccc(-c3ccc(N4CCOCC4)nn3)c2)cc1OCC | -69.2*
Cc1ccc2nc(SCC(=O)c3ccc(Cl)s3)[nH]c2c1 | -66.2*
O=C1c2ccccc2NC(c2cccc([N+](=O)[O-])c2)N1CCc1ccccc1 (configuration not stated) | -136.4*
O=C(Nc1ccc(Oc2ccc(NC(=O)Nc3ccc([N+](=O)[O-])cc3)cc2)cc1)Nc1ccc([N+](=O)[O-])cc1 | 90.7
Cc1ccnc(Nc2nc(-c3c(C)nc4sccn34)cs2)c1 | -103.1*
COc1ccccc1CC(=O)Nc1nc(-c2ccc(F)c(F)c2)cs1 | -82.6*
Cc1[nH]c2ccccc2c1C(=O)CSc1ccccc1 | -86.2*
Cc1ccc(NC(=O)c2ccco2)c([N+](=O)[O-])c1 | -197.3*
Cc1cc(/C=c2/sc3nc4ccccc4n3c2=O)c(C)n1-c1ccccn1 | 87.9
O=C(NCc1ccccc1)c1c(Cl)nc(Cl)c(Cl)c1Cl | 99.2
CCc1ccc(NC(=O)c2sccc2-n2cccc2)cc1 | -64.1*
COc1cc(/C=N/NC(=O)c2ccccn2)cc2c1OCO2 | -95.4*
O=C(NC(=S)Nc1ccc(Br)cn1)c1cccs1 | -172.5*
Clc1ccc(-c2cnc3ccccc3n2)cc1 | -208.0*
CN(C)/N=C/C=C1\CCC/C(=C/c2cccs2)C1=O | -172.8*
CC1(C)CN=c2s/c(=C\c3ccc(Cl)cc3)c(=O)n2C1 | -111.3*
COc1cc(/C=N\NC(=O)c2ccc(C)nc2)ccc1OC(=O)c1ccc2c(c1)OCO2 | -67.2*
COc1ccc(NC2=C(Cl)C(=O)N(CCc3ccccc3)C2=O)c(OC)c1 | -177.3*
COc1ccc(NC(=O)c2cccs2)cc1 | -148.7*
COc1ccc2nc(SCC(=O)C(C)(C)C)[nH]c2c1 | -133.9*
Nc1ccccc1C(=O)/C=C/c1ccc2c(c1)OCO2 | -340.3*
CCCc1nn(C)c(C(=O)Nc2cccc(C)c2)c1Cl | -122.8*
O=[N+]([O-])c1ccc(N/N=C\c2cccnc2)nc1 | -84.2*
CCOc1ccc(-c2cc(C(=O)OC)[nH]n2)cc1 | -103.2*
CC(C)(C)OC(=O)COc1ccc(/C=N/NC(=O)CN2CCCCC2)cc1 | -85.7*
SMILES | aSyn 5UTR act
CC(C)(O)C#Cc1ccc(C(=O)NCc2ccccc2F)cc1 | -66.1*
CC(C)C(NC(=O)C1CCCCC1)C(=O)Nc1ccc2c(c1)OCCO2 (configuration not stated) | -65.7*
Cc1ccc(N2CN=c3s/c(=C\c4ccccn4)c(=O)n3C2)cc1 | -63.1*
CCc1ccc2[nH]c(C(=O)Nc3ccc(Br)c(C)n3)cc2c1 | -146.2*
CCCc1nnc(NC(=O)c2ccc([N+](=O)[O-])cc2)s1 | -67.4*
Cc1ccc(Nc2nc3ccccc3[nH]2)nc1 | -219.9*
COc1ccc(NC(=O)c2ccc3ncsc3c2)cc1 | -167.8*
O=C(Nc1nccs1)c1ccccc1N=Cc1ccccc1 | -84.1*
CCOC(=O)c1ccc(CSc2nnc(-c3ccncc3)n2N)cc1 | -63.2*
O=C(O)c1cccc(CSc2nnc(-c3ccc(Cl)cc3)o2)c1 | 54.8
O=C(NC1CCCC1)c1cc(-c2ccc(Cl)c(Cl)c2)on1 | -150.8*
Cc1cc(NC(=O)c2noc3c2CCCC3)no1 | -106.8*
Cc1nn(-c2cc(C)c3ccccc3n2)c2c1CCC2 | -90.1*
CCOC(=O)c1[nH]c2ccccc2c1NC(=S)Nc1ccccc1 | -69.5*
CCOC(=O)/C(C#N)=C/c1cc(C)n(-c2ccc(C)cc2)c1C | -129.8*
Cc1ccc(NC(=O)C(=O)C2C(=O)Nc3ccccc32)cc1 (configuration not stated) | -77.4*
O=C(Cc1ccc(Br)cc1)c1ccc(O)cc1O | -121.4*
Oc1ccc(Br)cc1-c1ccn[nH]1 | -69.2*
O=[N+]([O-])c1ccc(O)c(/C=N/Nc2ncnc3c2cnn3-c2ccccc2)c1 | 66.3
CC(=O)N(C(C)=O)n1c(C)nc2sc3c(c2c1=O)CCCC3 | 51.2
O=C(Nc1ccc(NC(=O)c2cccs2)cc1)c1cccs1 | -140.8*
COc1cccc(C(=O)Nc2cnn(C(C)C)c2)c1 | -113.7*
CC(=O)Nc1sc(N/N=C\c2ccccc2Cl)nc1-c1cccs1 | -141.3*
NC(N)=Nc1nc(C2COc3ccccc3O2)cs1 (configuration not stated) | -64.0*
COc1ccc(-n2c(C)cc(/C=C3\C(=O)NN(c4ccccc4)C3=O)c2C)cc1 | -113.1*
SMILES | aSyn 5UTR act
CCCCOc1cccc(C(=O)Nc2ccc(NC(=O)c3cccs3)cc2)c1 | 64.4
O=C(CSc1ccc(Cl)cc1)Nc1cccc(-c2nc3ccccc3[nH]2)c1 | -89.3*
CCCCOc1cccc(-c2cc(C(=O)NNC(=S)NCC)c3ccccc3n2)c1 | -69.0*
Cn1c(=O)c(C(=O)Nc2ncccc2O)c(O)c2ccccc21 | -146.7*
O=C(N/N=C/C(Cl)=C/c1ccccc1)c1ccccc1F | -191.5*
O=C(Nc1ccc(Br)cc1)Nc1ccccc1F | -232.1*
COc1ccc([C@H]2CC(=O)c3c(O)cc(O)cc3O2)cc1O | -92.7*
Cc1ccc(C2Cc3cc(O)c(O)cc3CN2)cc1 (configuration not stated) | 89.0
COc1cc(CNc2ccc3[nH]c(=O)[nH]c3c2)ccc1OCc1ccccc1 | -86.3*
Cc1cccc(C)c1NC(=S)N=Nc1c(O)n(C)c2ccc(S(=O)(=O)N3CCOCC3)cc12 | 71.4
CCCC1(C)Nc2ccccc2-c2nc3ccccc3n21 (configuration not stated) | -95.7*
CCNC(=O)NC(=O)C(C)Oc1ccc(Br)cc1Br (configuration not stated) | -77.6*
CCOc1ccc(-n2c(SCC(=O)Nc3nccs3)nc3c(c2=O)SCC3)cc1 | 57.3
CCn1c(COc2ccc(C)cc2)nc2ccccc21 | -125.6*
OCCN1CCN(CC/C=C2/c3ccccc3CSc3ccccc32)CC1 | 103.5
N#Cc1ccccc1/C=N/Nc1nc(-c2ccccc2)c2cc(Cl)ccc2n1 | -95.2*
CCN1CCN(/C=N/c2nc(C)cs2)CC1 | -83.0*
Oc1c(Cl)cc(Cl)cc1C=Nc1ccc2c(c1)OCCO2 | -63.0*
CN(C(=O)COC(=O)/C=C/c1ccccc1[N+](=O)[O-])c1ccccc1 | -68.7*
COc1cccc(CNc2cnc3ccccc3c2)c1O | -218.5*
CC1=[N+](CC(=O)c2ccccc2)CCn2cccc21 | -110.1*
CC(C)(C)c1cc(NC(=O)C2CCCO2)no1 (configuration not stated) | -103.5*
Cc1ccc(-c2csc(NC(=O)CSc3nc4ccccc4o3)n2)cc1 | -93.7*
O=C(CSc1ccccc1)Nc1ccc(-c2nc3ccccc3[nH]2)cc1 | -170.9*
O=C(CSc1nnc(-c2ccc(Br)cc2)o1)Nc1cccc(C(=O)O)c1 | 97.9
SMILES | aSyn 5UTR act
COCCn1c(COc2ccc(C)cc2)nc2ccccc21 | -95.0*
CC(=O)Nc1ccc(Nc2c3c4c(cccc4n(C)c2=O)C(=O)c2ccccc2-3)cc1 | 59.2
COc1ccc(/C=C/C(=O)NC(=S)Nc2ccccn2)cc1 | -94.4*
O=C(Nc1nc2ccccc2s1)Nc1ccc([N+](=O)[O-])cc1Cl | -99.1*
CC(=O)n1nc(-c2ccc(Cl)cc2)nc1NCc1ccco1 | -117.2*
O=C(COc1ccccc1Cl)Nc1cc(Cl)ccc1O | -185.1*
Cc1ccc2nc(-c3cccc(S(=O)(=O)N(C)C)c3)cn2c1 | -171.4*
O=C(Nc1ccc(F)cc1)NC1CCCCC1 | -111.2*
